Reference: PubChem BioAssay (Tox21)
“And” between values parts separate entries of the source, which are not always exact repeats. Equal values may be shown once. Records with an inconclusive call do not appear. The source made the active and inactive calls. Unless noted, calls come from the whole dose curve; as a rule, active = well fitted curve in the direction sought with a large enough effect in the repeat runs; inconclusive = weak or mixed curves; inactive = no such curve, though single readings can be large; an effect the other way counts as inactive or inconclusive.

What was measured:
[1] = qHTS assay for small molecules that induce genotoxicity in human embryonic kidney cells expressing luciferase-tagged ATAD5 (AID 651632); note: nearly all actives have a fitted effect of over 15% in size; note: potency is the fitted concentration of half-maximal effect
Outline: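 Reporter cells (HEK293T) express luciferase-tagged ATAD5, a protein that accumulates after DNA damage. Treat 16 hr at 37C/5% CO2, add Amplite, wait 30 min at RT, and read luminescence.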

[2] = qHTS assay for small molecule agonists of the p53 signaling pathway - cell viability (AID 651633; calls by dose curve; note: nearly all actives have a fitted effect of over 30% in size; note: potency is the fitted concentration of half-maximal effect)
Outline: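 Viability counter-read: CellTiter-Glo luminescence (30 min, room temperature) in the same p53RE-bla plates. These plates had been exposed to compounds for 16 h at 37 C.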

[3] = qHTS assay for small molecules that induce genotoxicity in human embryonic kidney cells expressing luciferase-tagged ATAD5 - cell viability (AID 651634; calls by dose curve; note: nearly all actives have a fitted effect of over 25% in size; note: potency is the fitted concentration of half-maximal effect)
Outline: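 Seeding of 2,000 HEK293T ATAD5-luciferase cells per well preceded pin-tool compound transfer. Plates sat 15.5 hr at 37C under 5% CO2, then fluorescence was read after 30 min with CellTiter-Fluor.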

[4] = qHTS assay for small molecule disruptors of the mitochondrial membrane potential - cell viability (AID 720634; calls by dose curve; note: nearly all actives have a fitted effect of over 20% in size; note: potency is the fitted concentration of half-maximal effect)
Outline: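 Measuring cytotoxicity alongside mitochondrial potential, the screen quantified ATP by luminescence in HepG2 cells after 1 hr compound incubation and a 30 min room-temperature CellTiter-Glo step.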

[5] = qHTS assay to test for compound auto fluorescence at 590 nm (red) in HepG2 cells (AID 720674)
Outline: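 We screened compounds on adherent HepG2 cells, incubating them for an hour at 37 C in 5% CO2 before reading emission at 590 nm under 540 nm excitation; values reflect equivalence to Rose Bengal sodium fluorescence.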

[6] = qHTS assay to test for compound auto fluorescence at 535 nm (green) in HepG2 cells (AID 720675)
[7] = qHTS assay to test for compound auto fluorescence at 460 nm (blue) in HEK293 cells (AID 720678); note: potency is the fitted concentration of half-maximal effect
Outline: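 HEK293 cells (2,000 per well, medium with 10% dialyzed FBS) attached for 4-5 hr at 37C, then received compound and stood overnight at 37C, 5% CO2. Blue fluorescence was read at Ex/Em 405/460 nm and expressed relative to triamterene.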

[8] = qHTS assay to test for compound auto fluorescence at 590 nm (red) in HEK293 cells (AID 720679)
Outline: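 HEK293 cells (2,000/well, medium with 10% dialyzed FBS) attached for 4-5 hr at 37C, received 23 nL compound and were incubated overnight at 37C, 5% CO2. Red fluorescence was then read at 540/590nm Ex/Em, referenced to Rose Bengal sodium.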

[9] = qHTS assay to test for compound auto fluorescence at 535 nm (green) in HEK293 cells (AID 720680)
[10] = qHTS assay to test for compound auto fluorescence at 460 nm (blue) in HEK293 cell free culture (AID 720681); note: potency is the fitted concentration of half-maximal effect
Outline: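 Blue fluorescence (Ex 405/Em 460 nm, triamterene-equivalent) was read immediately after pin transfer of compound or DMSO into medium (DMEM, 10% FBS) without cells.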

[11] = qHTS assay to test for compound auto fluorescence at 535 nm (green) in HEK293 cell free culture (AID 720682)
Outline: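 Green-label autofluorescence (485 nm excitation, 535 nm emission) measured on compound added to cell-free culture medium (DMEM, 10% FBS). Output is expressed relative to fluorescein.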

[12] = qHTS assay to test for compound auto fluorescence at 590 nm (red) in HEK293 cell free culture (AID 720683)
Outline: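 Red-channel autofluorescence of compounds in culture medium (DMEM, 10% FBS), no cells, measured at 540/590 nm. Rose Bengal sodium is the reference fluorophore for equivalence.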

[13] = qHTS assay to test for compound auto fluorescence at 590 nm (red) in HepG2 cell free culture (AID 720684)
Outline: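 Steps: dispense MEM/10% FBS medium, no cells; pin compound or DMSO vehicle; read red channel, Ex/Em 540/590 nm. Output given as Rose Bengal sodium equivalents.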

[14] = qHTS assay to test for compound auto fluorescence at 535 nm (green) in HepG2 cell free culture (AID 720686)
[15] = biological target: Glucocorticoid receptor (Homo sapiens) (UniProt P04150); experiment: qHTS assay to identify small molecule agonists of the glucocorticoid receptor (GR) signaling pathway (AID 720691; active = well fitted activation curve with a large enough effect in the signal ratio in the repeat runs, not every such curve was filed as active; the % refers to the signal ratio)
Outline: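 Reporter read-out: fluorescence intensity following 2 h room-temperature LiveBLAzer B/G FRET substrate loading. Prior step: GR-bla HeLa cells held 4 h, then treated 18 h at 37 C.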

[16] = biological target: Glucocorticoid receptor (Homo sapiens) (UniProt P04150); experiment: qHTS assay to identify small molecule antagonists of the glucocorticoid receptor (GR) signaling pathway (AID 720692; active = well fitted inhibition curve with a large enough effect in the signal ratio in the repeat runs, not every such curve was filed as active; the % refers to the signal ratio; note: potency is the fitted concentration of half-maximal effect)
Outline: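 Dexamethasone (5 nM final) stimulated a stably integrated GRE-beta-lactamase reporter in HeLa cells during 18 h co-incubation with compounds; signal was quantified as fluorescence intensity of B/G FRET substrate after 2 h.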

[17] = qHTS assay to test for compound auto fluorescence at 460 nm (blue) in HepG2 cell free culture (AID 720685)
Outline: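 Compound (23 nL) or DMSO pinned into cell-free MEM with 10% FBS; blue fluorescence read at 405/460 nm excitation/emission, expressed as auto-fluorescence equivalency to triamterene.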

[18] = qHTS assay to test for compound auto fluorescence at 460 nm (blue) in HepG2 cells (AID 720687)
Outline: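 Blue-channel autofluorescence (Ex/Em 405/460 nm, triamterene-equivalent) was measured after 1 hr compound exposure at 37 C, 5% CO2. Cells were HepG2, plated overnight at 37 C in MEM plus 10% FBS.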

[19] = qHTS assay for small molecule disruptors of the mitochondrial membrane potential (AID 720635); note: potency is the fitted concentration of half-maximal effect
Outline: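 Mitochondrial membrane potential tracked with Mito-MPS dye, red aggregates (ex 540/em 590 nm) against green monomers (ex 490/em 535 nm). Compound treatment 1 hr at 37C, dye 30 min in HepG2.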

Measured: Potency
Tags give direction and shape of the fitted curve or compound fluorescence and quenching.

Glucocorticoid receptor (Homo sapiens), sequence (P04150 whole entry, looked up): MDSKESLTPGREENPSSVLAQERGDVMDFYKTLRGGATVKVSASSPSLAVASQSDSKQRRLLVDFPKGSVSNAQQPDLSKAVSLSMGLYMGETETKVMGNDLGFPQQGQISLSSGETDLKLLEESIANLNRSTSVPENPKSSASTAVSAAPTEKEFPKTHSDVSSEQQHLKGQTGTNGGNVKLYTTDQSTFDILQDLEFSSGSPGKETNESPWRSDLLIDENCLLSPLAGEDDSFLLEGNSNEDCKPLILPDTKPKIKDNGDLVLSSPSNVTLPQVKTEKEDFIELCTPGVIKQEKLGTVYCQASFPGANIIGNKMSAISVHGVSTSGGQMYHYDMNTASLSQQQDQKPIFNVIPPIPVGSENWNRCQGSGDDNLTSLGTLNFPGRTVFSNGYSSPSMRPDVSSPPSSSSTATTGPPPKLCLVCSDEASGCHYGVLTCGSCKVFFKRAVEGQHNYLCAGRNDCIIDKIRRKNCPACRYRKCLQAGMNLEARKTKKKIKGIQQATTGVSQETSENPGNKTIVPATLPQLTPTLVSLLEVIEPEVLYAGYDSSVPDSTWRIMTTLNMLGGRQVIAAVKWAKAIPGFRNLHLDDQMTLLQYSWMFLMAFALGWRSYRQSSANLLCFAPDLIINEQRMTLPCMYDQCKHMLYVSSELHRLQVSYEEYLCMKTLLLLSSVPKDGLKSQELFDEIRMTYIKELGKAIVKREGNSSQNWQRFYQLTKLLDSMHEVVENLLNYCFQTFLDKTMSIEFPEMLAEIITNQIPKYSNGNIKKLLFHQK

Cc1c(Cl)c(=O)oc2cc(OP(=O)(OCCCl)OCCCl)ccc12
active: [7] 12.6 µM [fluorescent] | [10] 12.6 µM
not listed: [17] | [18] | [19]
inactive: all other assays above

O=C(CBr)c1ccc(O)cc1
not listed: [14] | [19]
inactive: all other assays above

BrC(Br)C(Br)(Br)Br
not listed: [16] | [17] | [19]
inactive: all other assays above

O=C(O)COc1nc(Cl)c(Cl)cc1Cl
active: [19] 19.8 µM
not listed: [5] | [11] | [13] | [16]
inactive: all other assays above

O=[N+]([O-])c1ccc2ccc3cccc4ccc1c2c34
active: [1] 48.5 µM
not listed: [14] | [15] | [16] | [19]
inactive: all other assays above

CC(C)(C)c1ccc(CSc2cnn(C(C)(C)C)c(=O)c2Cl)cc1
active: [4] 24.3 µM
not listed: [16] | [19]
inactive: all other assays above

CC1CCC(C(C)C)C(OC(=O)c2ccccc2N)C1 (stereo unspecified)
active: [2] 26.6 µM and 60.3 µM | [19] 13.3 µM and 17 µM
not listed: [4] | [13] | [15]
inactive: all other assays above

COc1cccc(C(=O)CCN[C@@H](C)[C@H](O)c2ccccc2)c1
not listed: [11] | [16] | [19]
inactive: all other assays above

CN(C)C1CSSSC1
not listed: [13] | [16] | [19]
inactive: all other assays above

C=CC(=O)OCC(COC(=O)C=C)(COC(=O)C=C)COC(=O)C=C
active: [1] 5.45 µM | [2] 6.86 µM | [3] 12.2 µM
not listed: [14] | [15] | [16] | [19]
inactive: all other assays above

CCOc1cc(C(C)(C)C)ccc1C1COC(c2c(F)cccc2F)=N1 (stereo unspecified)
active: [2] 41.6 µM | [4] 29.5 µM
not listed: [15] | [16] | [19]
inactive: all other assays above

C[C@H]1O[C@@H](O[C@H]2[C@@H](O)C[C@H](O[C@H]3[C@@H](O)C[C@H](O[C@H]4CC[C@@]5(C)[C@H](CC[C@@H]6[C@@H]5CC[C@]5(C)[C@@H](C7=CC(=O)OC7)CC[C@]65O)C4)O[C@@H]3C)O[C@@H]2C)C[C@H](O)[C@@H]1O
active: [2] 47.3 nM and 12.3 nM | [3] 53.1 nM and 30.8 nM | [19] 119 nM and 97.5 nM | [16] 0.425 µM
not listed: [5]
inactive: all other assays above

CC(C)CC(C)(c1ccc(O)cc1)c1ccc(O)cc1
active: [2] 68.7 µM and 61.1 µM | [4] 34.4 µM and 27.3 µM | [19] 6.87 µM and 6.86 µM | [16] 19.5 µM
not listed: [11] | [15]
inactive: all other assays above

O=C1c2ccccc2C(=O)C1C(=O)C(c1ccccc1)c1ccc(Cl)cc1 (stereo unspecified)
active: [2] 24.3 µM | [3] 3.06 µM | [4] 61.1 µM | [19] 0.386 µM | [16] 12.3 µM
not listed: [5]
inactive: all other assays above

Cc1cc(C(F)(C(F)(F)F)C(F)(F)F)ccc1NC(=O)c1cccc(I)c1C(=O)NC(C)(C)CS(C)(=O)=O
not listed: [16] | [19]
inactive: all other assays above

CCCOCC(=Nc1ccc(Cl)cc1C(F)(F)F)n1ccnc1
active: [2] 24.3 µM | [3] 61.1 µM | [4] 30.6 µM
not listed: [5] | [14] | [15] | [16] | [19]
inactive: all other assays above

CC[C@H]1C[C@@H]2C[C@H]3c4[nH]c5ccc(OC)cc5c4CCN(C2)[C@@H]13
not listed: [11] | [14] | [15] | [16] | [17] | [19]
inactive: all other assays above

Nc1ccc(Sc2ccc(N)cc2)cc1
not listed: [5] | [16] | [19]
inactive: all other assays above

O=C(CCCN1CCC2(CC1)C(=O)NCN2c1ccccc1)c1ccc(F)cc1
not listed: [17] | [19]
inactive: all other assays above

C=CCC1=C(C)C(OC(=O)C2C(C=C(C)C)C2(C)C)CC1=O (stereo unspecified)
active: [2] 64.8 µM | [4] 11.5 µM
not listed: [14] | [16] | [19]
inactive: all other assays above
